Only some compounds are listed: those with a hit (about 7.1% of all), similar ones and a draw of the others.
SW480 rereplic – A quantitative high throughput screen for small molecules that induce DNA re-replication in SW480 colon adenocarcinoma cells. SW480 DNA re-replication, Hoechst DNA content imaging, 48 h. actives 1.8% (n = 340,000). AID 624297, 2012. Potency, µM (highest dose often 46.1 µM), inactives show top-dose re-replication activation, hits mostly activators; note: % of control where 0% means no effect; nearly all actives have a fitted effect of over 55% in size
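Image-based read-out: total Hoechst fluorescence of nuclei (405 nm excitation, 500-530 nm emission), with hits raising the fraction of high-intensity nuclei. SW480 colon cells incubated 48 hr with compounds at 37 C.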
ELG1 genotoxic – qHTS screen for small molecules that induce genotoxicity in human embryonic kidney (HEK293T) cells expressing luciferase-tagged ELG1 | HEK293T ELG1-luciferase reporter, luminescence, 16 h | actives 1.3% (n = 330,000) | Potency, µM (doses to about 46 µM), without a hit: at the highest dose activity change, positive = activation, usual class: activators | AID 504466, 2011; note: % of control where 0% means no effect; nearly all actives have a fitted effect of over 60% in size
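Genotoxicity was scored as increased ELG1-luciferase reporter signal, measured by ONE-Glo luminescence (30 min, room temperature). Compound or vehicle exposure of the HEK293T reporter cells lasted 16 hr at 37°C.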
p53 reactivation – qHTS assay for re-activators of p53 using a Luc reporter | H1299 p53-A138V BP100-luciferase reporter, luminescence, 24 h | Potency, µM (doses to about 92.2 µM), without a hit: top-dose activity change, positive = activation, usual class: activators | actives 0.063% (n = 320,000) | AID 504706, 2011; note: % of control where 0% means no effect; nearly all actives have a fitted effect of over 45% in size
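p53-null H1299 cells stably carrying temperature-sensitive p53-A138V and a BP100-luciferase reporter were pinned with compounds (4-point, 1:5 series) and held 24 hrs at 37 deg C. Luminescence was read 10 min after detection reagent.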
ELG1 repair inh – qHTS screen for small molecules that inhibit ELG1-dependent DNA repair in human embryonic kidney (HEK293T) cells expressing luciferase-tagged ELG1 | actives 2.3% (n = 330,000) | Potency, µM (doses to about 46.1 µM), without a hit: top-dose activity change, negative = inhibition, actives largely listed as inhibitors | HEK293T ELG1-luciferase reporter, luminescence, 16 h; DNA damage induced by 5-fluorouridine; note: % is set by controls: 0 for no effect and ±100 for the full control effect; nearly all actives have a fitted effect of over 55% in size
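Cells (2,000 per well) received 5-fluorouridine plus test compound or DMSO and were incubated 16 hr at 37 °C, 5% CO2. Luciferase activity was read by luminescence 30 min after ONE-Glo addition; signal suppression marked inhibition of damage-induced ELG1 function.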
A-T KAP1 phos – qHTS Assay for Identifying a Potential Treatment of Ataxia-Telangiectasia | F2112 A-T fibroblasts, KAP-1 phosphorylation AlphaLISA; neocarzinostatin DNA damage 30 min before lysis | Potency, µM (highest dose often 57.5 µM), without a hit: top-dose activation, hits mostly activators | actives 0.19% (n = 320,000); note: % of control where 0% means no effect; nearly all actives have a fitted effect of over 45% in size
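ATM-like activity read as KAP-1 phosphorylation via AlphaLISA donor/acceptor antibody pairs after lysis and 6 hr at 25C. Cells were ATM-null patient fibroblasts (F2112, hTERT), dosed 60 min, then exposed to the DSB inducer NCS for 30 min.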
MCF10A rereplic – A quantitative high throughput screen for small molecules that induce DNA re-replication in MCF 10a normal breast cells; MCF 10A DNA re-replication, Hoechst nuclear intensity, 48 h; Potency, µM (doses to about 46.1 µM), for inactives: at the highest dose activity, positive = re-replication, most hits filed as activators; actives 2.9% (n = 350,000); AID 624296, 2012; note: % of control where 0% means no effect; nearly all actives have a fitted effect of over 50% in size
* marks the source's active call; other numbers are inactive results; ? = inconclusive; . = not tested or not shown; [ ] = remark or other dose. Calls come from the whole dose curve; as a rule, active = well fitted curve in the direction sought with a large enough effect; inconclusive = small, poorly fitted or top-dose-only effect, or another doubt; inactive = no such curve, though single readings can be large; an effect the other way counts as inactive or inconclusive. Potency is the fitted concentration of half-maximal effect.

SMILES | SW480 rereplic | ELG1 genotoxic | p53 reactivation | ELG1 repair inh | A-T KAP1 phos | MCF10A rereplic
N#Cc1c(-c2cccc(Br)c2)cc(-c2ccco2)[nH]c1=O | ? | -3% | -3% | -13% | 4% | 7.3µM*
O=C(O)c1ccc(/C=C2\CCCc3c2nc2ccccc2c3C(=O)O)cc1 | -3% | -2% | -2% | 6% | 5% | 0%
O=C(CCN1CCOCC1)c1ccccc1 | 199% | 2% | 10% | -10% | . | 2.6µM*
COc1ccc(NCC(=O)n2c(C)c(C)c3ccccc32)cc1 | ? | -4% | 15% | -20% | -2% | 18µM*
CC(C)c1ccc(NC(=O)[C@H](Cc2c[nH]c3ccccc23)NC(=O)[C@@H]2Cc3ccccc3CN2)cc1 | ? | -10% | . | ? | 0% | 21µM*
COc1ccccc1CC(=O)Nc1cccc(C(=O)Nc2nccs2)c1 | -15% | -5% | -1% | 16µM* | 9% | 1%
COc1cc(/C=C2\C(=N)N3N=C(C)SC3=NC2=O)cc(Cl)c1OCCOc1ccc(NC(C)=O)cc1 | 2% | -1% | -4% | 3% | -3% | -4%
CCOc1ccc(Nc2oc(-c3ccco3)nc2C#N)cc1 | -2% | 7% | 3% | ? | 6% | ?
Cc1ccc(C(C)C)c(OCC(=O)N/N=C/c2cccn2C)c1 | 30% | -5% | 1% | 18µM* | 3% | ?
O=[N+]([O-])c1ccc(-c2cn3nc(-c4ccccc4)c(-c4ccccc4)nc3n2)cc1 | ? | -4% | -2% | 7% | -15% | 3.7µM*
O=C(c1cccc([N+](=O)[O-])c1)N1CCN(c2ccccn2)CC1 | 16µM* | 1% | -13% | 0% | 1% | -3%
COc1ccccc1C(=O)Nc1ccc2c(c1)OCCO2 | -3% | ? | 0% | ? | -4% | 18%
COc1ccc(OC)c(NS(=O)(=O)c2ccc3c(c2)C(C)(C)C(=O)N3C)c1 | -1% | 10% | . | 9% | 7% | 4%
Cc1cc(OCc2cc(C(=O)N3CCC(Oc4cccnc4)CC3)no2)cc(C)c1Cl | 2% | -12% | -3% | -20% | 2% | 21µM*
CCOc1ccc(NC(=O)CN(C)C(=O)c2ccc3c(c2)S(=O)(=O)N=C2CCCCCN23)cc1OCC | -20% | . | . | . | . | -1%
CC(CCc1ccccc1)NC(=O)c1cc2sccc2n1C (stereo unspecified) | ? | ? | 4% | 13% | -3% | 15µM*
COc1ccc(C2NC(=S)NC(C)=C2C(=O)Nc2ccccn2)cc1OC (stereo unspecified) | 5% | 0% | -2% | -3% | 2% | ?
Cc1ccc(-c2csc3nc(-c4ccncc4)[nH]c(=O)c23)cc1 | 5.2µM* | 1% | 6% | 16% | 6% | 18µM*
Cc1cccc(N2CCN(C(=O)c3ccc(Cl)c(S(=O)(=O)NCc4ccco4)c3)CC2)c1C | ? | -16% | 4% | 18µM* | 0% | 16µM*
N#C/C(=C\c1ccccc1OCc1ccc(C(=O)O)cc1)C(=O)Nc1ccc(O)cc1 | 3% | -3% | 5% | 10% | 18% | 23µM*
NC1=NC(c2cccc(Cl)c2)N(CCc2ccc(F)cc2)C(N)=N1 (stereo unspecified) | 3% | -9% | -4% | -11% | 11% | 4%
CN(C)c1ccc(NS(=O)(=O)c2ccc(Cl)cc2)cc1 | 21µM* | 1% | -1% | 6% | -7% | 1%
CCOC(=O)CSc1nnc([C@H](Cc2ccccc2)NC(=O)OC(C)(C)C)o1 | 1% | 1% | -12% | -1% | 0% | -4%
COc1ccc(NC(=O)Nc2cccc3c2O[C@H](CN(C)Cc2ccc(-c4ccccc4)cc2)[C@@H](C)CN([C@H](C)CO)C3=O)cc1 | -4% | 5% | 9% | 15% | -1% | -5%
CNc1oc(-c2ccc(C)cc2)nc1P(=O)(c1ccccc1)c1ccccc1 | 6% | -5% | -7% | -2% | 17% | 18µM*
SMILES | SW480 rereplic | ELG1 genotoxic | p53 reactivation | ELG1 repair inh | A-T KAP1 phos | MCF10A rereplic
N#CCCn1cc(C(=O)Nc2cccc(C(=O)O)c2)c(-c2ccc(Cl)cc2)n1 | 4.1µM* | -2% | -1% | 3% | 3% | 4%
C#CCOCCOCCOCCNc1nc(N2CCN(C(=O)[C@H](CCCCN)n3cc(C(N)CO)nn3)CC2)nc(N2CCN(C(=O)[C@H](CCC(=O)O)n3cc(C(N)CC(C)C)nn3)CC2)n1 (stereo partly specified) | . | 5% | -1% | ? | 40µM* | .
c1ccc(Cn2ncc3c(NCc4ccco4)ncnc32)cc1 | 5% | -2% | 4% | ? | 16% | -6%
CCOC(=O)c1c(NC(=O)CN2C(=O)c3ccccc3C2=O)sc(Cc2ccc3c(c2)OCO3)c1C | -1% | -1% | 0% | 12% | -14% | 12%
CC(=O)n1cc(N(C(=O)CCl)c2ccc(Cl)cc2)c2ccccc21 | 2.6µM* | -19% | -16% | ? | ? | ?
COc1ccc([C@]23Cc4ccccc4C(O2)C2=C(O3)C(=O)c3ccccc3C2=O)cc1 | . | . | . | . | 2%[11.5 µM] | .
CCOC(=O)c1ccc(NC(=S)Nc2ccc(Cl)cn2)cc1 | ? | 8% | -1% | 1% | 1% | ?
CC1(c2ccccc2)NC(=O)N(CC(=O)N(CC(=O)Nc2ccccc2C(F)(F)F)Cc2ccco2)C1=O (stereo unspecified) | -6% | -1% | 1% | -4% | 0% | 1%
O=c1cccccc1NN=C1CCCCCC1 | 0% | 15µM* | ? | ? | -20% | 0%
CCOC(=O)N1CCC(NC(=O)CSCc2nc(-c3ccc(OCC)cc3)oc2C)CC1 | 0% | -9% | -2% | 13µM* | 26% | 14%
CCN(c1ccccc1)S(=O)(=O)c1ccc(N2CCN(c3ccccc3O)CC2)nc1 | 4% | -10% | 15% | ? | 2% | -4%
COc1ccc(CCn2c(N)c(C(=O)NCc3ccco3)c3nc4ccccc4nc32)cc1 | ? | -2% | -8% | 21µM* | ? | ?

Bioassay records from PubChem BioAssay.
